{"source": "the OligoGym collection", "data": [{"target": "NAGPA", "assay": "pooled miR-30 sensor sort-seq; sequence = guide strand", "settings": "shRNA", "values": [{"sequence": "TTGATGTAGATGCTTCCATTAC", "sensor-assay potency score (higher = more potent)": -1.88}, {"sequence": "TCTCGTCACACTCTGTGGCTTG", "sensor-assay potency score (higher = more potent)": 0.00905}, {"sequence": "TCGTTGATGTAGATGCTTCCAT", "sensor-assay potency score (higher = more potent)": -0.346}, {"sequence": "TTCATGCGGAAGAAGCCGCCGT", "sensor-assay potency score (higher = more potent)": -0.589}, {"sequence": "TTTCAGCAGGAACTCCGCCATT", "sensor-assay potency score (higher = more potent)": -1.66}, {"sequence": "TAGGGCAGTAGCAAGTCGTCGT", "sensor-assay potency score (higher = more potent)": 0.274}, {"sequence": "TTGAGCACAAAGGTGGCAGAGC", "sensor-assay potency score (higher = more potent)": -0.854}, {"sequence": "TTCCTCTCTGCTCTGGACAGGA", "sensor-assay potency score (higher = more potent)": -0.227}]}, {"target": "NAGS", "assay": "pooled miR-30 sensor sort-seq; sequence = guide strand", "settings": "shRNA", "values": [{"sequence": "TTGCACACCAGGTCCAGGTCGG", "sensor-assay potency score (higher = more potent)": -0.37}, {"sequence": "TTATTGAGGAAGATGATTTTGG", "sensor-assay potency score (higher = more potent)": -0.526}, {"sequence": "TCACTGTGTTTGAAGTACCAGG", "sensor-assay potency score (higher = more potent)": -0.966}, {"sequence": "TTGAGGAAGATGATTTTGGTGG", "sensor-assay potency score (higher = more potent)": -0.197}, {"sequence": "TAGTCGTCCCTGAGCTTCTTGC", "sensor-assay potency score (higher = more potent)": -1.38}, {"sequence": "TTAGAGTGAGTCGAGTTGGGGT", "sensor-assay potency score (higher = more potent)": -0.187}, {"sequence": "TCTACCAGCACCTTGCAGCTCT", "sensor-assay potency score (higher = more potent)": 0.351}, {"sequence": "TTTAGAGTGAGTCGAGTTGGGG", "sensor-assay potency score (higher = more potent)": -0.776}, {"sequence": "TTACTCAGGACCTTATGACTGC", "sensor-assay potency score (higher = more potent)": -0.0355}, {"sequence": "TTGACCAGGTCCACTAGACGGC", "sensor-assay potency score (higher = more potent)": -0.973}, {"sequence": "TGTAGCTTTAGAGTGAGTCGAG", "sensor-assay potency score (higher = more potent)": 0.177}, {"sequence": "TTGATGGGGTTGGTGACCCGGG", "sensor-assay potency score (higher = more potent)": -1.22}]}, {"target": "NAP1L5", "assay": "pooled miR-30 sensor sort-seq; sequence = guide strand", "settings": "shRNA", "values": [{"sequence": "TTTTTGAGGGCCAGGACTCGGC", "sensor-assay potency score (higher = more potent)": -1.25}, {"sequence": "TATCTTATCGCATCGCTTCTGC", "sensor-assay potency score (higher = more potent)": 0.0139}, {"sequence": "TTGGCTTCTATCTTATCGCATC", "sensor-assay potency score (higher = more potent)": -1.13}, {"sequence": "TTCTATCTTATCGCATCGCTTC", "sensor-assay potency score (higher = more potent)": -0.589}, {"sequence": "ATACTTTTTTTCCAGAGCCTGA", "sensor-assay potency score (higher = more potent)": -1.24}, {"sequence": "TCTTATCGCATCGCTTCTGCAG", "sensor-assay potency score (higher = more potent)": -1}, {"sequence": "TTATAGATGTCATTATACTTTT", "sensor-assay potency score (higher = more potent)": -1.32}, {"sequence": "TATACTTTTTTTCCAGAGCCTG", "sensor-assay potency score (higher = more potent)": -1}, {"sequence": "TTGAGGGCCAGGACTCGGCATT", "sensor-assay potency score (higher = more potent)": -1.45}, {"sequence": "TTGGATCTTGGCGAGTAGGGGC", "sensor-assay potency score (higher = more potent)": -0.336}, {"sequence": "TCTATCTTATCGCATCGCTTCT", "sensor-assay potency score (higher = more potent)": -0.911}]}, {"target": "NARF", "assay": "pooled miR-30 sensor sort-seq; sequence = guide strand", "settings": "shRNA", "values": [{"sequence": "TTCTTTTTGACTCTCCAGGATA", "sensor-assay potency score (higher = more potent)": -1.07}, {"sequence": "TTGAACAGCTCCTTGGCCGCAT", "sensor-assay potency score (higher = more potent)": 0.2}, {"sequence": "ATCCTCGTTGAACAGCTCCTTG", "sensor-assay potency score (higher = more potent)": -0.97}, {"sequence": "TTGAGGAAACCACAGAGTCTTC", "sensor-assay potency score (higher = more potent)": -1.68}, {"sequence": "TATTTGAGCAATTTCACCTGAT", "sensor-assay potency score (higher = more potent)": 0.609}, {"sequence": "TTATTTGAGCAATTTCACCTGA", "sensor-assay potency score (higher = more potent)": 0.612}, {"sequence": "TTGTTTTCTTACTACATTCCTT", "sensor-assay potency score (higher = more potent)": -0.477}, {"sequence": "TGGTGCAATCTTGTCTCGCTGT", "sensor-assay potency score (higher = more potent)": -0.584}, {"sequence": "TGAGGTATCACATTTCTTGTTA", "sensor-assay potency score (higher = more potent)": -0.0479}]}]}
